# Assay results reported in PMC7862700, “An all-to-all approach to the identification of sequence-specific readers for epigenetic DNA modifications on cytosine”.
# Key:
# Test in all cases: DAPPL (digital affinity profiling via proximity ligation, sequencing); 10 mM Tris-HCl pH 7.5, 50 mM NaCl, 1 mM DTT, 4% glycerol, room temperature, 30 min; GST-TFs on glutathione beads, 16-mer random dsDNA library, 0.1% formaldehyde crosslink after washing; high values mean tight binding
# FLI1 = target: T1, FLI1 (Homo sapiens, UniProt Q01543 1-452); conditions: protein: recombinant; tags: N-terminal GST; dsDNA, one strand shown
# T1 sequence: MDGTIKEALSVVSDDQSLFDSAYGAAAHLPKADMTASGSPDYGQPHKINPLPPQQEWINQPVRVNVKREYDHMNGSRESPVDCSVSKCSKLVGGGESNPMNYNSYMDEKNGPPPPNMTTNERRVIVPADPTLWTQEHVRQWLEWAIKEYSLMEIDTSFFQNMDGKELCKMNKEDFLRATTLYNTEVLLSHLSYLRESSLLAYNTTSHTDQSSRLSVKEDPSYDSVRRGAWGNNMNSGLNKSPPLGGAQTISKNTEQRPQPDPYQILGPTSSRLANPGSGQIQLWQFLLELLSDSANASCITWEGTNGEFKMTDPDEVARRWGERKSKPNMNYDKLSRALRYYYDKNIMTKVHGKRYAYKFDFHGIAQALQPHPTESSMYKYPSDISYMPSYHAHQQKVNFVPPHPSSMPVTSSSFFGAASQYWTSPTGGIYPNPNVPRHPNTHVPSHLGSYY
# Summary of the method: (§1)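 The binding signal reported is, for every hexamer, its read frequency for a factor over its read frequency for the tag-only sample. Reads came from pools of yeast-expressed, GST-fused human transcription factors on glutathione beads, barcoded with DNA and mixed with that sample, which were incubated with 200 nmole of a random double-stranded 16-mer DNA library in Tris/NaCl/DTT/glycerol buffer at room temperature for 30 min. After washing, the pools were crosslinked with 0.1% formaldehyde, proximity-ligated with BsaI/T4 ligase for 1 h at 37 °C, PCR-amplified and sequenced on an Illumina NextSeq500.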
# ELK1 = target: T2, ELK1 (Homo sapiens, UniProt P19419 1-428); conditions: protein: recombinant; tags: N-terminal GST; dsDNA, one strand shown
# T2 sequence: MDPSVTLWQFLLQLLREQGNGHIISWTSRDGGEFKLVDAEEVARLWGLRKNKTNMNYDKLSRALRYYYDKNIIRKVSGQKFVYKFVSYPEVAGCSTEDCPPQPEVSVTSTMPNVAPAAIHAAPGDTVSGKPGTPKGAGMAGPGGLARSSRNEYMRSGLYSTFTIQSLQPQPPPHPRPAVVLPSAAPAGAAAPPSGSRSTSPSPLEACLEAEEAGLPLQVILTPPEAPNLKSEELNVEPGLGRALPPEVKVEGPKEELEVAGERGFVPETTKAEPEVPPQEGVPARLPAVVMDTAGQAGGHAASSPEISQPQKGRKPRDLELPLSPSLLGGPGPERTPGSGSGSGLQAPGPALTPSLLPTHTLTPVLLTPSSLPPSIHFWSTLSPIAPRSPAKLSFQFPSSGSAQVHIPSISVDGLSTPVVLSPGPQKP
# Summary of the method: as §1
# ERG = target: T3, ERG (Homo sapiens, UniProt P11308 1-479); conditions: protein: recombinant; tags: N-terminal GST; dsDNA, one strand shown
# T3 sequence: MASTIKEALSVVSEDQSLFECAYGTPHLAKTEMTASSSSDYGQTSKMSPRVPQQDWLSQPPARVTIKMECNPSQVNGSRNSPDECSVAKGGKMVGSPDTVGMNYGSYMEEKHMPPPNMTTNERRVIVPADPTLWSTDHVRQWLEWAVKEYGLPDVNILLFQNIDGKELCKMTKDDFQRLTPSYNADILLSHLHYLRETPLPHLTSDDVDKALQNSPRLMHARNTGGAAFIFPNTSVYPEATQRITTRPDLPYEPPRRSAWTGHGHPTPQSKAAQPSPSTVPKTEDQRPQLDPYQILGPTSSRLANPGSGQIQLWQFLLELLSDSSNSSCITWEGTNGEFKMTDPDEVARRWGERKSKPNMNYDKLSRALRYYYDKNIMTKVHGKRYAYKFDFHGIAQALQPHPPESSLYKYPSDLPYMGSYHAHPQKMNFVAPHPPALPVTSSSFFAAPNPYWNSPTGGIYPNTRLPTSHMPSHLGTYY
# Summary of the method: as §1
# ELF1 = ELF1 (Homo sapiens, UniProt P32519 1-619); conditions: protein: recombinant; tags: N-terminal GST; dsDNA, one strand shown
# Summary of the method: as §1
# EHF = target: T4, EHF (Homo sapiens, UniProt Q9NZC4 1-300); conditions: protein: recombinant; tags: N-terminal GST; dsDNA, one strand shown
# T4 sequence: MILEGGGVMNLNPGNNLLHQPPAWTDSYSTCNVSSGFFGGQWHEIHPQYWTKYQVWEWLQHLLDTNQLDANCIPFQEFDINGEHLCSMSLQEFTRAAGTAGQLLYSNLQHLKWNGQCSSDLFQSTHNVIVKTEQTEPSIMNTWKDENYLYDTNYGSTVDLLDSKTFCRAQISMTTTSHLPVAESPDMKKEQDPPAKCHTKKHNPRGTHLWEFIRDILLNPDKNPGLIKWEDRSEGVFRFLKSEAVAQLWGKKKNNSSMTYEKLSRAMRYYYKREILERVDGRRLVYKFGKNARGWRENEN
# Summary of the method: as §1
# SPI1 = SPI1 (Homo sapiens, UniProt P17947 1-270); conditions: protein: recombinant; tags: N-terminal GST; dsDNA, one strand shown
# Summary of the method: as §1
# SPIB = SPIB (Homo sapiens, UniProt Q01892 1-262); conditions: protein: recombinant; tags: N-terminal GST; dsDNA, one strand shown
# Summary of the method: as §1
# ELK3 = target: T5, ELK3 (Homo sapiens, UniProt P41970 1-407); conditions: protein: recombinant; tags: N-terminal GST; dsDNA, one strand shown
# T5 sequence: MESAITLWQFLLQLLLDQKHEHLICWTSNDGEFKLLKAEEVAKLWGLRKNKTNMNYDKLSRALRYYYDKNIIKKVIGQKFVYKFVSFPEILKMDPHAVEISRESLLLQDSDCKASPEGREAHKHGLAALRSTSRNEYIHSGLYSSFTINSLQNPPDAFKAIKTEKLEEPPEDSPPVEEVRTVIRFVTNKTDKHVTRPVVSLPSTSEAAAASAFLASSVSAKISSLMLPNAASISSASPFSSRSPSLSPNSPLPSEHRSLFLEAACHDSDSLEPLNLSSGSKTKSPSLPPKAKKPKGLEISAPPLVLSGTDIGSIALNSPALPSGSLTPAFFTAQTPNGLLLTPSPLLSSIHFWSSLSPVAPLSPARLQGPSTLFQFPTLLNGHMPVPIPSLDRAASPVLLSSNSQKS
# Summary of the method: as §1
# FEV = target: T6, FEV (Homo sapiens, UniProt Q99581 1-238); conditions: protein: recombinant; tags: N-terminal GST; dsDNA, one strand shown
# T6 sequence: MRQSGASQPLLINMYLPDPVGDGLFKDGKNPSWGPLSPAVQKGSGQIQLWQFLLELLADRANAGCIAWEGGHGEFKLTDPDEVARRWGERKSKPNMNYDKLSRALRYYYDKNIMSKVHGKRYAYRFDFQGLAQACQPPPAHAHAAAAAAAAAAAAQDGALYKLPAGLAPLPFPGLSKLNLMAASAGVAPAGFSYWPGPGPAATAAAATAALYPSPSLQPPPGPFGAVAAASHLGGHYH
# Summary of the method: as §1
# ETV5 = ETV5 (Homo sapiens, UniProt P41161 1-510); conditions: protein: recombinant; tags: N-terminal GST; dsDNA, one strand shown
# Summary of the method: as §1
# HSF1 = HSF1 (Homo sapiens, UniProt Q00613 1-529); conditions: protein: recombinant; tags: N-terminal GST; chain copies: 3; dsDNA, one strand shown
# Summary of the method: as §1
# SPIC = target: T7, SPIC (Homo sapiens, UniProt Q8N5J4 1-248); conditions: protein: recombinant; tags: N-terminal GST; dsDNA, one strand shown
# T7 sequence: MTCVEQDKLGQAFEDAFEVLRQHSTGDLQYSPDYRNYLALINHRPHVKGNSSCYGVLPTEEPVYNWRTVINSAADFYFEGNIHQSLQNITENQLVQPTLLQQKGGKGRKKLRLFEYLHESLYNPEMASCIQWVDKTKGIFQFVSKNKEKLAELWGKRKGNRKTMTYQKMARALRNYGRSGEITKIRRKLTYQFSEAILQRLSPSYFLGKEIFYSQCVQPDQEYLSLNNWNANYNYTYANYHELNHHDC
# Summary of the method: as §1
# ELF4 = ELF4 (Homo sapiens, UniProt Q99607 1-663); conditions: protein: recombinant; tags: N-terminal GST; dsDNA, one strand shown
# Summary of the method: as §1
# ELK4 = target: T8, ELK4 (Homo sapiens, UniProt P28324-2 1-405); conditions: protein: recombinant; tags: N-terminal GST; dsDNA, one strand shown
# T8 sequence: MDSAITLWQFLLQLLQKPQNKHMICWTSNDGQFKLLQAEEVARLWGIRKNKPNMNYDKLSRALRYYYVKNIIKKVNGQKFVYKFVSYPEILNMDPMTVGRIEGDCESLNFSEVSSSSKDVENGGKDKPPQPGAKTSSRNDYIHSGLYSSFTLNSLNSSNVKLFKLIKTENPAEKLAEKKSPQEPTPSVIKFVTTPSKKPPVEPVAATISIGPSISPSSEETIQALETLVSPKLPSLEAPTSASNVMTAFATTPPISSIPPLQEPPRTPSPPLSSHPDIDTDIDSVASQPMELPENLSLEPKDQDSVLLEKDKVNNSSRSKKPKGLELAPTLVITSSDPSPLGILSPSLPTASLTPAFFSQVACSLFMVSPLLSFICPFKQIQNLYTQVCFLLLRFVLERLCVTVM
# Summary of the method: as §1
# ETV2 = target: T9, ETV2 (Homo sapiens, UniProt O00321 1-342); conditions: protein: recombinant; tags: N-terminal GST; dsDNA, one strand shown
# T9 sequence: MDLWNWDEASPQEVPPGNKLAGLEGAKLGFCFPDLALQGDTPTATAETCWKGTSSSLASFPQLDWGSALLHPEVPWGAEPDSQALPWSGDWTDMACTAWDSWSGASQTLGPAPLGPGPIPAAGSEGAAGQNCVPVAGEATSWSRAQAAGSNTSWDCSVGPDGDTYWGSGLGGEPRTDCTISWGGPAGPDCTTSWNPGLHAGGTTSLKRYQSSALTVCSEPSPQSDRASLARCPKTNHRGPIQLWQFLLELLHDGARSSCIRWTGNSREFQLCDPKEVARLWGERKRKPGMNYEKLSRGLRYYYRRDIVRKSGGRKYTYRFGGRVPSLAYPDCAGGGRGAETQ
# Summary of the method: as §1
# ELF3 = target: T10, ELF3 (Homo sapiens, UniProt P78545 1-371); conditions: protein: recombinant; tags: N-terminal GST; dsDNA, one strand shown
# T10 sequence: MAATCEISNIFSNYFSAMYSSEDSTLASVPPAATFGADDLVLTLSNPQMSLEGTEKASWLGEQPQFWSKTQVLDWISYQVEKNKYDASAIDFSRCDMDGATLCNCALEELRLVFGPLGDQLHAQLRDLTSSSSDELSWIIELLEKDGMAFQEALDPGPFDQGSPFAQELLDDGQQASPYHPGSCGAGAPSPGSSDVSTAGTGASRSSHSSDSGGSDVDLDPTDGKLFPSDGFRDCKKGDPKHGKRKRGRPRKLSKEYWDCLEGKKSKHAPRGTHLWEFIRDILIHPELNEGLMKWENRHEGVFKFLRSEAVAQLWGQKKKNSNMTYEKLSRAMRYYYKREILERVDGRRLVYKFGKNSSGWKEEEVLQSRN
# Summary of the method: as §1
# CRX = CRX (Homo sapiens, UniProt O43186 1-299); conditions: protein: recombinant; tags: N-terminal GST; dsDNA, one strand shown
# Summary of the method: as §1
# ETV1 = ETV1 (Homo sapiens, UniProt P50549 1-477); conditions: protein: recombinant; tags: N-terminal GST; dsDNA, one strand shown
# Summary of the method: as §1
# Chain of ELF1 (P32519 whole entry): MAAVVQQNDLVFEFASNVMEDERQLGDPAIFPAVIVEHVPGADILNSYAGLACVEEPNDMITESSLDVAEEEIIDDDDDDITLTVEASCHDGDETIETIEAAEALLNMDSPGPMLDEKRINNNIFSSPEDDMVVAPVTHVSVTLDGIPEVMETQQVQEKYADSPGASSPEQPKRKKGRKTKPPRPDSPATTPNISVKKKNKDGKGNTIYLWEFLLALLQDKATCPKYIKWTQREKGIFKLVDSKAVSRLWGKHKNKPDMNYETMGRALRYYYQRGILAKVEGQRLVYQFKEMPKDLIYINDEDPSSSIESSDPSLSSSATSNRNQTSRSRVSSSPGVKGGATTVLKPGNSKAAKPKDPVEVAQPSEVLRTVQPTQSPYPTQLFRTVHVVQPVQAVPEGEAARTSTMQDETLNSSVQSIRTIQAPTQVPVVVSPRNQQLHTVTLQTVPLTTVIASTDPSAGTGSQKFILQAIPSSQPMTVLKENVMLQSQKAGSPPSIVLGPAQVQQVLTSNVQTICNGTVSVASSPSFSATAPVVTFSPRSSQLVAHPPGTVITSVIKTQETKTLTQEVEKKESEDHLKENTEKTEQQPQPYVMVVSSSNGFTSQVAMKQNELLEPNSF
# Chain of ETV1 (P50549 whole entry): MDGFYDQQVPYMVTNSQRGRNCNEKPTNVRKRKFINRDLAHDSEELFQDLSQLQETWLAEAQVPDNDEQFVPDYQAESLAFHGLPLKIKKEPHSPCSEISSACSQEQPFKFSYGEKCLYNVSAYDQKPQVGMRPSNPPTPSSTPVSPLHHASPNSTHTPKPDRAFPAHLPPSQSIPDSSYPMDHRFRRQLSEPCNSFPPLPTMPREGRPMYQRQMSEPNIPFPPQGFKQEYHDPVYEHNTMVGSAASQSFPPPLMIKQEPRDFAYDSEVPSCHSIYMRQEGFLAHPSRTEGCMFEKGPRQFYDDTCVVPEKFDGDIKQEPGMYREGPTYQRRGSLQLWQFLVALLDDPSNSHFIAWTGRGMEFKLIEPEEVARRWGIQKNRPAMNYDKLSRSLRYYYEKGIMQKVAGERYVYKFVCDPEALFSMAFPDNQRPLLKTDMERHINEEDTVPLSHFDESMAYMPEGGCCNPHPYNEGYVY
# Chain of CRX (O43186 whole entry): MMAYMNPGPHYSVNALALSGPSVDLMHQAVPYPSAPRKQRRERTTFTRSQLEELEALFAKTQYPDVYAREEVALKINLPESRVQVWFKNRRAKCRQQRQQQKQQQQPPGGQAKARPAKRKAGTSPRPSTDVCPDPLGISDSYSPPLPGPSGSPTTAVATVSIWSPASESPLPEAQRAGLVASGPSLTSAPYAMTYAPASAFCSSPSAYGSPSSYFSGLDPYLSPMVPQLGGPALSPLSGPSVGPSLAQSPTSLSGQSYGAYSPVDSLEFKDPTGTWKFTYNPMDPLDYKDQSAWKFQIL
# Chain of SPIB (Q01892 whole entry): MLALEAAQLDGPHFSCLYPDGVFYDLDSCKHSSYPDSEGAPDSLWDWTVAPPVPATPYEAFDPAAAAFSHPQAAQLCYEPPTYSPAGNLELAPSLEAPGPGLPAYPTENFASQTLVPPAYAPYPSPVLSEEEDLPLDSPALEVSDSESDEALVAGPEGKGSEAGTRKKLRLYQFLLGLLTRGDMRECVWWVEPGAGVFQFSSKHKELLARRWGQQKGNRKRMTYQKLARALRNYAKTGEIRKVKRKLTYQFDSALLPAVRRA
# Chain of ETV5 (P41161 whole entry): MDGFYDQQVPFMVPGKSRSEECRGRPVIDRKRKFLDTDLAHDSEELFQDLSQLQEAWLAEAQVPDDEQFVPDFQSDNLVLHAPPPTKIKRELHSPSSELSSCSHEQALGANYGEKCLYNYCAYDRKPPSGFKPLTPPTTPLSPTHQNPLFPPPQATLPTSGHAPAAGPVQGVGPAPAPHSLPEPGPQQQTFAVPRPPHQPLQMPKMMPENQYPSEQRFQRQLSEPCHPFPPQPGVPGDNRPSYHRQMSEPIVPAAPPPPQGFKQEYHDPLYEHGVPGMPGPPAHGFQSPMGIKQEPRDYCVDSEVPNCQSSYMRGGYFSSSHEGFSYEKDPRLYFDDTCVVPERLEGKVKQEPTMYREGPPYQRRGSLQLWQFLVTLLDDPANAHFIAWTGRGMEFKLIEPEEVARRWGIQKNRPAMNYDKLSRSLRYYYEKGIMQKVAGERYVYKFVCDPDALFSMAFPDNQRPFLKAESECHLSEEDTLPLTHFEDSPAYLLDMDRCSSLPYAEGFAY
# Chain of ELF4 (Q99607 whole entry): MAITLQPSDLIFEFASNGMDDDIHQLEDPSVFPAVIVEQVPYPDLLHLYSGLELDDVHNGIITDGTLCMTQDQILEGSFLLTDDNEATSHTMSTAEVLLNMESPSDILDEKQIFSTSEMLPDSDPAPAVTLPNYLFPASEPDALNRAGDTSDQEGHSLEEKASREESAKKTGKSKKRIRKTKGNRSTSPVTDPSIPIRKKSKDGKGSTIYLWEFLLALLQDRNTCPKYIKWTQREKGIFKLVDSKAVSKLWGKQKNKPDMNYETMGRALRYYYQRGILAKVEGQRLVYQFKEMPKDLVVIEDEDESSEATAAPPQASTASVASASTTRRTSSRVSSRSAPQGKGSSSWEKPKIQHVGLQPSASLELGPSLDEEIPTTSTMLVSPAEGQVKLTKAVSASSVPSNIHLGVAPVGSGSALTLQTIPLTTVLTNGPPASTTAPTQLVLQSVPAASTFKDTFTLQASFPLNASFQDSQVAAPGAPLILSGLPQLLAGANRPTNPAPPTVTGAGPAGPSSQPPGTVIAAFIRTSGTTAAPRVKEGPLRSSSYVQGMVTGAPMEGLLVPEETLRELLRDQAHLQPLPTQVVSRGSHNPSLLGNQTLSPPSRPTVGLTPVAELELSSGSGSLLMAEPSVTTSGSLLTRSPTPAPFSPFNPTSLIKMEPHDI
# Chain of HSF1 (Q00613 whole entry): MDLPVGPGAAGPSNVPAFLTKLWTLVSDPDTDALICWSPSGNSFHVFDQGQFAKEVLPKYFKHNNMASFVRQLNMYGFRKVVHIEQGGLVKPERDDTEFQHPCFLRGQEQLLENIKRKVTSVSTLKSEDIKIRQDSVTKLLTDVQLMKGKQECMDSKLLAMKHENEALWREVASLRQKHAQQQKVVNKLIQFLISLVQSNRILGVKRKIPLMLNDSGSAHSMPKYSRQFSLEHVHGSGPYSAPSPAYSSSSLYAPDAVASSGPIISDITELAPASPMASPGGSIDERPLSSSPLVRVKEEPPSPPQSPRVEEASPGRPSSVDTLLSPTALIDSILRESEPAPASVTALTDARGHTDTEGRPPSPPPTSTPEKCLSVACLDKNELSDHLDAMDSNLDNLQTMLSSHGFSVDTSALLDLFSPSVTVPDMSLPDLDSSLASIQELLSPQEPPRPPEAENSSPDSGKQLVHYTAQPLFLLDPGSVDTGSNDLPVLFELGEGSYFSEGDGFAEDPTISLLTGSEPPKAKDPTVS
sequence,measurement,setting,value
CAAATC,binding signal,FLI1,"1.06 fold enrichment (6-mer frequency, TF over GST control)"
same,binding signal,ELK1,"1.08 fold enrichment (6-mer frequency, TF over GST control)"
same,binding signal,ERG,"1.14 fold enrichment (6-mer frequency, TF over GST control)"
same,binding signal,ELF1,"1.16 fold enrichment (6-mer frequency, TF over GST control)"
same,binding signal,EHF,"1.12 fold enrichment (6-mer frequency, TF over GST control)"
same,binding signal,SPI1,"1.04 fold enrichment (6-mer frequency, TF over GST control)"
same,binding signal,SPIB,"1.11 fold enrichment (6-mer frequency, TF over GST control)"
same,binding signal,ELK3,"1.01 fold enrichment (6-mer frequency, TF over GST control)"
same,binding signal,FEV,"1.16 fold enrichment (6-mer frequency, TF over GST control)"
same,binding signal,ETV5,"1.14 fold enrichment (6-mer frequency, TF over GST control)"
same,binding signal,HSF1,"1.29 fold enrichment (6-mer frequency, TF over GST control)"
same,binding signal,SPIC,"1.17 fold enrichment (6-mer frequency, TF over GST control)"
same,binding signal,ELF4,"1.12 fold enrichment (6-mer frequency, TF over GST control)"
same,binding signal,ELK4,"1.17 fold enrichment (6-mer frequency, TF over GST control)"
same,binding signal,ETV2,"1.1 fold enrichment (6-mer frequency, TF over GST control)"
same,binding signal,ELF3,"1.12 fold enrichment (6-mer frequency, TF over GST control)"
same,binding signal,CRX,"1.69 fold enrichment (6-mer frequency, TF over GST control)"
same,binding signal,ETV1,"1.15 fold enrichment (6-mer frequency, TF over GST control)"
